Data from the supplement of paper PMC7156485.

Experiments:
Conditions in all cases: concentration: 10 µM; 24 h
HCC1569 [1] = test: cell number relative to DMSO (% of DMSO); higher = more cells (less growth inhibition / toxicity)
How it was run: (§1)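 H1.0 nuclear intensity or cell number is expressed as percent of the plate control, with the median of replicates taken. HCC1569 and TDF cells were treated with compounds at 10 µM for 24 h at 37 °C, in triplicate, then fixed and immunostained for H1.0 with DAPI as a nuclear stain. HCC1569 values were smoothed to correct for positional effects.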

TDF [2] = test: as above
How it was run: as §1

TDF [3] = test: H1.0 immunofluorescence intensity relative to DMSO (% of DMSO); higher = stronger H1.0 induction, active = 120 or more
How it was run: as §1

HCC1569 [4] = test: H1.0 immunofluorescence intensity relative to DMSO (% of DMSO); higher = stronger H1.0 induction, active = 140 or more
How it was run: as §1
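Throughout, for H1.0 immunofluorescence intensity relative to DMSO: TDF is a line of transformed human dermal fibroblasts of mesenchymal origin.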
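Throughout, for cell number relative to DMSO: TDF denotes transformed human dermal fibroblasts of mesenchymal origin.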

With `O=C(CCl)c1c[nH]c2ccccc12` [2-chloro-1-(1H-indol-3-yl)ethanone] the cell number (HCC1569 [1]) was 63.6, the cell number (TDF [2]) was 55 and the H1.0 immunofluorescence intensity (TDF [3]) was 125 (active). For the same compound, the H1.0 immunofluorescence intensity (HCC1569 [4]) was 150 (active).

In the case of `CCn1c(=O)c2[nH]c(-c3ccccc3)nc2n(CC)c1=O` [1,3-Diethyl-8-phenylxanthine], the cell number (HCC1569 [1]) is reported as 98.9, the cell number (TDF [2]) is reported as 103 and the H1.0 immunofluorescence intensity (TDF [3]) is reported as 90.7 (inactive). For the same compound, the H1.0 immunofluorescence intensity (HCC1569 [4]) was 87.1 (inactive).

With `COc1cc(C(=O)OCCCCN=C(N)N)cc(OC)c1O` the cell number (HCC1569 [1]) was 103, the cell number (TDF [2]) was 95.8 and the H1.0 immunofluorescence intensity (TDF [3]) was 102 (inactive). For the same compound, the H1.0 immunofluorescence intensity (HCC1569 [4]) was 104 (inactive).

`Cc1nc(-c2ccccc2)c(-c2ccncc2)o1` was tested, and the cell number (HCC1569 [1]) was 99.2, the cell number (TDF [2]) was 116 and the H1.0 immunofluorescence intensity (TDF [3]) was 94.1 (inactive). For the same compound, the H1.0 immunofluorescence intensity (HCC1569 [4]) was 103 (inactive).

For `CC1Cc2ccccc2N1NC(=O)c1ccc(Cl)c(S(N)(=O)=O)c1` (centres undefined) [Indapamide], the cell number (HCC1569 [1]) was 106, the cell number (TDF [2]) was 101 and the H1.0 immunofluorescence intensity (TDF [3]) was 88.5 (inactive). For the same compound, the H1.0 immunofluorescence intensity (HCC1569 [4]) was 112 (inactive).

In the case of `CC1=NN(c2ccc(C(=O)O)cc2)C(=O)/C1=C\c1ccc(-c2cc(C)c(C)cc2[N+](=O)[O-])o1`, the cell number (HCC1569 [1]) is reported as 89.5, the cell number (TDF [2]) is reported as 87.2 and the H1.0 immunofluorescence intensity (TDF [3]) is reported as 84.9 (inactive). For the same compound, the H1.0 immunofluorescence intensity (HCC1569 [4]) was 108 (inactive).

`COc1cc2ncnc(Sc3nnc(C)s3)c2cc1OC` was tested, and the cell number (HCC1569 [1]) was 63.3, the cell number (TDF [2]) was 67.7 and the H1.0 immunofluorescence intensity (TDF [3]) was 108 (inactive). For the same compound, the H1.0 immunofluorescence intensity (HCC1569 [4]) was 160 (active).

With `CCCCCCC(O)CC=CCCCCCCCC(=O)O` (centres undefined) [Ricinoleic acid] the cell number (HCC1569 [1]) was 98.1, the cell number (TDF [2]) was 104 and the H1.0 immunofluorescence intensity (TDF [3]) was 97.7 (inactive). For the same compound, the H1.0 immunofluorescence intensity (HCC1569 [4]) was 101 (inactive).

With `CCCCCCCCCCCCCCCCCCCCCCCC(=O)O` [Tetracosanoic acid] the cell number (HCC1569 [1]) was 99.5, the cell number (TDF [2]) was 104 and the H1.0 immunofluorescence intensity (TDF [3]) was 98 (inactive). The H1.0 immunofluorescence intensity (HCC1569 [4]) was 104 (inactive).

In the case of `C=C1C(=CC=C2CCCC3(C)C2CCC3C(C)CCCC(C)(C)O)CC(O)CC1O` (centres undefined) [Calcitriol], the cell number (HCC1569 [1]) is reported as 102, the cell number (TDF [2]) is reported as 100 and the H1.0 immunofluorescence intensity (TDF [3]) is reported as 98.2 (inactive). The H1.0 immunofluorescence intensity (HCC1569 [4]) was 112 (inactive).

In the case of `CCOC(=O)OC(C)OC1=C(C(=O)Nc2ccccn2)N(C)S(=O)(=O)c2ccccc21` (centres undefined) [Ampiroxicam], the cell number (HCC1569 [1]) is reported as 105, the cell number (TDF [2]) is reported as 94.9 and the H1.0 immunofluorescence intensity (TDF [3]) is reported as 99.6 (inactive). The H1.0 immunofluorescence intensity (HCC1569 [4]) was 116 (inactive).
